# According to PubChem BioAssay (NCI):
# Compounds without any hit were thinned out: in the full panel of roughly 83,000, 20% have a hit.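 Method: cells in 96-well plates; compound added at one concentration; 48 h incubation; percent growth measured; values under 10 scored active.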 A number with no mark means an inactive call. Activity calls are given as the source filed them.
# Tests used:
# Assay in all cases: NCI-60 one-dose screen, 48 h (100 = growth as untreated, 0 = no growth, -100 = all killed)
# Conditions in all cases: 10 µM unless noted
# [1] = test system: SK-MEL-2 melanoma
# [2] = test system: EKVX NSCLC
# [3] = test system: SN12C renal
# [4] = test system: UO-31 renal
# [5] = test system: TK-10 renal
# [6] = test system: ACHN renal
# [7] = test system: CAKI-1 renal
# [8] = test system: A498 renal
# [9] = test system: CCRF-CEM leukemia
# [10] = test system: MOLT-4 leukemia
Compound,growth [1],growth [2],growth [3],growth [4],growth [5],growth [6],growth [7],growth [8],growth [9],growth [10]
COc1cc(OCc2cccc(-c3ccc4c(c3)OCCO4)c2C)cc(OC)c1C=O,58.3%,53.7%,68.2%,51%,43.4%,48%,25.9%,-10.4% (active),59.1%,56.4%
Cc1c(C)c2c(c(C)c1OC(=O)CCC(=O)[O-])CCC(C)(CCCCCCCCCCC[P+](c1ccccc1)(c1ccccc1)c1ccccc1)O2 (stereo not given),-64.4% (active),-25.1% (active),-65.7% (active),-3.37% (active),-14.2% (active),-5.75% (active),-28.3% (active),-73.9% (active),0.344% (active),-25.5% (active)
COc1cc(C)cc(-c2c(-c3cc(N4CC(O)C4)nc(-c4cccnc4)n3)cnn2C)c1,113%,91.7%,77.8%,76.7%,99.5%,66.5%,94.5%,72.8%,78.9%,94.6%
O=c1c2cccc3c(N4CCOCC4)ccc(c32)c2nc3ccccc3n12,108%,38.3%,87.6%,65.9%,71.8%,91.1%,69.6%,101%,93.1%,90.8%
Cc1ccc(-c2nnc(SCc3nc(N)nc(Nc4ccccc4F)n3)n2-c2ccccc2)cc1,95.4%,94.2%,95.6%,70.4%,100%,92%,85.2%,55.3%,90.2%,70.2%
COc1cccc(NC(=O)c2sc3nc(C)c(C(=O)c4ccccc4)cc3c2N)c1,93.7%,69.1%,94.4%,93%,102%,96.6%,63.2%,-2.09% (active),99%,115%
C#Cc1cccc(Nc2nc(Cl)nc3cc(NC(=O)CCl)ccc23)c1,-75.9% (active),-76.5% (active),-70.7% (active),-96% (active),-96.3% (active),-98% (active),-96.9% (active),59.6%,-17.4% (active),-24.9% (active)
COc1ccc(C(=O)/C=C/c2ccc(Cl)cc2)cc1S(N)(=O)=O,80.3%,87.3%,15.4%,33.1%,70%,58.4%,74.9%,84.6%,-18.3% (active),-5.39% (active)
COC(=O)CNC(=O)c1ccc(NC(=O)c2[nH]c(C)c(Cl)c2Cl)c(O[C@H]2CCNC2)c1,108%,102%,97.5%,84.8%,104%,106%,94.9%,89.9%,91.9%,93.5%
CNC(=O)c1cc(Oc2ccc3nc(NC(=O)c4cc(C(F)(F)F)cc(C(F)(F)F)c4)sc3c2)ccn1,-18.5% (active),23.3%,10.5%,6.1% (active),16.6%,14.9%,11%,-11.4% (active),16.8%,8.03% (active)
O=C1Nc2ccccc2/C1=C/c1cccn1CCCCCCn1c2ccccc2c(=O)c2ccccc21,86.3%,65.3%,93.6%,56.2%,78.7%,89.7%,72.6%,103%,49.8%,50.9%
CCCCCCCCCCCCCC[n+]1ccc2c(C)c3c(c(C)c2c1)c1cc(O)ccc1n3CC,-81.6% (active),-34.5% (active),-74.9% (active),-1.41% (active),-46.6% (active),-25.3% (active),31.4%,-19.8% (active),-16% (active),-44.5% (active)
O=C(CSc1nnc(-c2ccc(Cl)c(Cl)c2)n1-c1ccccc1)Nc1ccc(C(=O)/C=C/c2ccc(Cl)cc2)cc1,78.6%,88.3%,89.4%,66.2%,93.3%,98%,74.2%,82.5%,83.7%,80.5%
COc1ccc(CNc2ccc3nc(CCC4CCCCC4)[nH]c3c2)cc1,87%,79.1%,68%,33.9%,86.4%,93.4%,72.2%,53.2%,69.2%,52.9%
COc1ccc(-c2cn(Cc3ccc4c(Br)cc(Br)c(O)c4n3)nn2)cc1,101%,84.2%,100%,-92.3% (active),91.3%,-68.7% (active),61.6%,99.6%,73.9%,87%
O=C1C(c2c(O)[nH]c3ncccc23)=Nc2ccccc21,43.4%,30.6%,90.6%,46.2%,56.4%,51.5%,53.7%,117%,88.4%,85.4%
COC1CC(O)C2=C(CC3C(/C(C)=C\CC=C(C)C)CCC3(C)O2)C1=O (stereo not given),96.9%,105%,107%,89.6%,92.4%,111%,107%,103%,88.1%,92.2%
CCCn1cnc2c(c1=N)C(c1ccc(Cl)cc1)c1sc3c(F)cccc3c1O2 (stereo not given),103%,80%,69.3%,50.5%,102%,84.1%,70.6%,94.7%,64.4%,56.7%
Nc1ncc(-c2ccc3ncnc(N4CCc5cc(F)c(Cl)cc54)c3c2)cc1C(F)(F)F,27.7%,14.8%,24.8%,-2.54% (active),9.32% (active),17.2%,-8.15% (active),-50.2% (active),28.2%,8.68% (active)
C=CCOC(=O)C1=C(C)N(CC)C(=O)N(CC)C1c1c(Cl)n(C)c2ccccc12 (stereo not given),95.6%,75.5%,89%,64.6%,94.1%,56.9%,32.8%,82.5%,-9.42% (active),89.3%
